Measured values as given in ChEMBL document CHEMBL3988442, “University of Dundee, Small-Polar-MMV Screening Library” (2021).
For some assays here: Entries with a potency or affinity are not part of this list.

Assays:
Design in all cases: scale not given: direction of the effect not stated beside the values
[1] = molecular target: Protein translocase subunit SecA (Escherichia coli (strain K12)) (UniProt P10408); test: Assay to Identify E. coli SecA ATPase Inhibitors; assay type: functional; details: 30 µM
Protein translocase subunit SecA (Escherichia coli (strain K12)), sequence (P10408 whole entry): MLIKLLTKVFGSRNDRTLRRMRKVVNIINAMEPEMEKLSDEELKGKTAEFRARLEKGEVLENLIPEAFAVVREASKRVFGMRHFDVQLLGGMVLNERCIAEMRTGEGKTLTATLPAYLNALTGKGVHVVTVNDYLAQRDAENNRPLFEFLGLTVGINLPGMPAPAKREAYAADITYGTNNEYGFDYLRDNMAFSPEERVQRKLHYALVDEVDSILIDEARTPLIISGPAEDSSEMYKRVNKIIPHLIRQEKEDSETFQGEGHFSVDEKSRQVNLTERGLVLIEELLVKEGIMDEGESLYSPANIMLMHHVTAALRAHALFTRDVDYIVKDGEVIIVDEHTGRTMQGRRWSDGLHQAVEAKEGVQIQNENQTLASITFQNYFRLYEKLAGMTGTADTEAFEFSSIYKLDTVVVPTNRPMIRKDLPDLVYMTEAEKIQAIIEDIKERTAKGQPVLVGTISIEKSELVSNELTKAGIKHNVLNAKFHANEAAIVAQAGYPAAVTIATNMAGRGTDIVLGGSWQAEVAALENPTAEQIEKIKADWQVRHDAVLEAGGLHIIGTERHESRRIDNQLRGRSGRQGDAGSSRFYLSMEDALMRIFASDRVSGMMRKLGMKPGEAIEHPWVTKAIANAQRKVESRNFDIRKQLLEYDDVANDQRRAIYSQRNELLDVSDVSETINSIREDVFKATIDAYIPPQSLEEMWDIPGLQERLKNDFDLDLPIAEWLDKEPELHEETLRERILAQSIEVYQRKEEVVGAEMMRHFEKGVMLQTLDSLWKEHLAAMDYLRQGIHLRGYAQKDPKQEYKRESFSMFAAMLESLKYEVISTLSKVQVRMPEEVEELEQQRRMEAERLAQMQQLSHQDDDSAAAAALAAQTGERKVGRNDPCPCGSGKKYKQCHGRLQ

[2] = molecular target: T1, Ubiquitin-activating enzyme e1, putative (Leishmania donovani (strain BPK282A1)) (UniProt E9BSI1); test: Leishmania donovani Ubiquitin Activating Enzyme (LdE1); assay type: functional; details: 30 µM
T1 sequence (whole entry): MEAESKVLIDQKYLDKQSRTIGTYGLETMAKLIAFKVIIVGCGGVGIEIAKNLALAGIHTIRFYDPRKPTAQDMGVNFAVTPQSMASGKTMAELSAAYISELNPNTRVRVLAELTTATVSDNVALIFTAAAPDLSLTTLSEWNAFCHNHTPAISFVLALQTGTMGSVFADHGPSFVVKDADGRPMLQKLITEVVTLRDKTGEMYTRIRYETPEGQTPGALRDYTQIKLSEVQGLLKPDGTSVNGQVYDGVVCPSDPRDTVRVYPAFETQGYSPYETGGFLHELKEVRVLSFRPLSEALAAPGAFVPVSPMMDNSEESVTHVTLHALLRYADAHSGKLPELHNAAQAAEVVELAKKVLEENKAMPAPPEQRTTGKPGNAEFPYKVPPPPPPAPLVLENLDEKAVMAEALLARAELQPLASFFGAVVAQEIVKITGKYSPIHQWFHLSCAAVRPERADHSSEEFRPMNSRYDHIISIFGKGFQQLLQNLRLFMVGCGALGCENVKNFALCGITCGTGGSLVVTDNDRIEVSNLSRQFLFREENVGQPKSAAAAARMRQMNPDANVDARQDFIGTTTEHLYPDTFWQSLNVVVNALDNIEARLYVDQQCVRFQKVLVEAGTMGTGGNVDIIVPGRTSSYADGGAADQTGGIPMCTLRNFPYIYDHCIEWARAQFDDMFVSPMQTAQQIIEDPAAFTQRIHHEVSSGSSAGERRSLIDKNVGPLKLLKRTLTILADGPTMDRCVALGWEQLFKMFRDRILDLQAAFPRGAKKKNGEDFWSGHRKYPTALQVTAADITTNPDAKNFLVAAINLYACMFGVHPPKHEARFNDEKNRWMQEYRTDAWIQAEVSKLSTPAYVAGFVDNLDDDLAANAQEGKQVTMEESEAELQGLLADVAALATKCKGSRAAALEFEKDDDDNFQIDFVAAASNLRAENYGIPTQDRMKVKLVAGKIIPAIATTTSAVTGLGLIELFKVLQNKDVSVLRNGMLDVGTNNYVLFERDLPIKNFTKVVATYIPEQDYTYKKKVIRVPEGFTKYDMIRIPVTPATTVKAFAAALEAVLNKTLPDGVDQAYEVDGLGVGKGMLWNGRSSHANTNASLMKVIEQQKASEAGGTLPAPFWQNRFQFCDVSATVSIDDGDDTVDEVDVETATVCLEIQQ

[3] = molecular target: AMP-activated protein kinase, AMPK (Homo sapiens) (UniProt P54646+O43741+P54619+Q9UGJ0+Q9Y478+Q13131+Q9UGI9); test: AMP-dependent Kinase enzyme assay. An in vitro enzyme assay that detects ADP turnover that is directly proportional to AMPK activity. This uses naive AMPK that is activated during the assay with MK-8722; assay type: functional; details: 30 µM
[4] = molecular target: Sialic acid-binding Ig-like lectin 9 (Homo sapiens) (UniProt Q9Y336); test: Hs-Siglec9 ALPHAscreen SOP 20170721; details: 10 µM
Sialic acid-binding Ig-like lectin 9 (Homo sapiens), sequence (Q9Y336 whole entry): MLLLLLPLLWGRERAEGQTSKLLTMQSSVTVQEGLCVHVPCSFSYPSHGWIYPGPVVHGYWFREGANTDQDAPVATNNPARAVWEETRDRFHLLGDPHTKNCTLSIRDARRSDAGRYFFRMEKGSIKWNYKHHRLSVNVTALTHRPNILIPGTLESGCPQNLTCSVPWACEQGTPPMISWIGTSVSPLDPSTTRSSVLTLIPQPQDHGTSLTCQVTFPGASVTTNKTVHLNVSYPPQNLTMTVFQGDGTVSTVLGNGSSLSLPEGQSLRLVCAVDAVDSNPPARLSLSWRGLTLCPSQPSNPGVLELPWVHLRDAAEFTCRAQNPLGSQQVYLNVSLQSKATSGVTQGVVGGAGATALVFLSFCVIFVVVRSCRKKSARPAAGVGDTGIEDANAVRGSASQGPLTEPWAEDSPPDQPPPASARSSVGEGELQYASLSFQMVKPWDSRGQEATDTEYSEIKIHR

Trypanosoma cruzi = test: Trypanosoma cruzi phosphomannomutase and mannose-1-phosphate guanylyltransferase assay; assay type: functional; details: 10 µM
[5] = molecular target: T2, Arginase-2, mitochondrial (Homo sapiens) (UniProt P78540); test: in vitro enzyme assay to detect the production of urea directly proportional to the activity of Arginase II; assay type: functional; details: 33.3 µM; further: in the data most compounds retested in dose-response had high values
T2 sequence (whole entry): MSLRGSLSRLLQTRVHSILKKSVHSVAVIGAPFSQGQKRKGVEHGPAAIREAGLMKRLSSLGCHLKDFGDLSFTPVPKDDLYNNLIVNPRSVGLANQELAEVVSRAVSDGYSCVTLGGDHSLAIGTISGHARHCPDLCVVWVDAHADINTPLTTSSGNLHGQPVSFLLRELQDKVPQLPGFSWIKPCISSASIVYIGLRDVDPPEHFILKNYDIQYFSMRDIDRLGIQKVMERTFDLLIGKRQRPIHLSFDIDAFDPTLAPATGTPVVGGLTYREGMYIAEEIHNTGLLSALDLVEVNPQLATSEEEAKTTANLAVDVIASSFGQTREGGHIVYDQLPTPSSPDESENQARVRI

[6] = molecular target: T3, Proteasome subunit beta (Trypanosoma cruzi) (UniProt O96673); test: Trypanosoma cruzi proteasome chymotrypsin-like activity (TcProtChymo) assay.; further: in the data most compounds retested in dose-response had high values; assay type: functional; details: 9.37 µM
T3 sequence (whole entry): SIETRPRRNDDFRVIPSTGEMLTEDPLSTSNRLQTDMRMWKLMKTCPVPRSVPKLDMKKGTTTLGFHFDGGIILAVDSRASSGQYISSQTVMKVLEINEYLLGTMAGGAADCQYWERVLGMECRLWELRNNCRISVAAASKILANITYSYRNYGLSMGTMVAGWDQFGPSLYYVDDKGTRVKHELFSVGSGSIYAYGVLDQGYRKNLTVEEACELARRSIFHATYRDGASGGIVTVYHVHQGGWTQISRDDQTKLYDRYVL

Homo sapiens = species on record: Homo sapiens; test: To identify inhibition of the IFN signalling (Jak-Stat) pathway via expression of an eGFP reporter gene under the control of an IFN-stimulated response element (ISRE) containing MxA promoter.; assay type: functional; details: 30 µM
[7] = molecular target: T4, Tyrosyl-tRNA synthetase, putative (Trypanosoma cruzi (strain CL Brener)) (UniProt Q4DSP6); test: Trypanosoma cruzi tyrosyl tRNA synthetase (TcYRS) _High Tyrosine SOP; assay type: functional; details: 30 µM; further: in the data most compounds retested in dose-response had high values
T4 sequence (whole entry): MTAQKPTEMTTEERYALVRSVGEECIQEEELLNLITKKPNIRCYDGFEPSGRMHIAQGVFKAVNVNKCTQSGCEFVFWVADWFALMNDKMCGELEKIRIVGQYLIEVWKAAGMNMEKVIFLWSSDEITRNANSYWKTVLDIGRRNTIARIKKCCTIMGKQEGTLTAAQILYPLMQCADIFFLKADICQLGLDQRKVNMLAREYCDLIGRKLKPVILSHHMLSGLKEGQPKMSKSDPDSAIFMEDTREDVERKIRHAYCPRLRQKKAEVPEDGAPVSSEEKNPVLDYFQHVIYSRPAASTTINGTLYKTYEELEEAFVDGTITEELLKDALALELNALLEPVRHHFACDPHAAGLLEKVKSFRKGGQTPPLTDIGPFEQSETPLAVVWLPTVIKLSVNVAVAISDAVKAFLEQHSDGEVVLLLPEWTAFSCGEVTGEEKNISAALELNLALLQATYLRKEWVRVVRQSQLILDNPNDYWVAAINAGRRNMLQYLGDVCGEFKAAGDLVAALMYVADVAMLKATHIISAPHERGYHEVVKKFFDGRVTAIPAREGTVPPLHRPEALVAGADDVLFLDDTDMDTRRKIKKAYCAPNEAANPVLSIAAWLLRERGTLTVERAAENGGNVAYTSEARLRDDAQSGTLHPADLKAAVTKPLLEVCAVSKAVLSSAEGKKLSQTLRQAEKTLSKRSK

[8] = molecular target: T4, Tyrosyl-tRNA synthetase, putative (Trypanosoma cruzi (strain CL Brener)); test: Trypanosoma cruzi tyrosyl tRNA synthetase (TcYRS) SOP; assay type: functional; details: 30 µM
[9] = molecular target: Chromo domain-containing protein 1 (Saccharomyces cerevisiae (strain ATCC 204508 / S288c) (Baker's yeast)) (UniProt P32657); test: ScCHD-1 Enzyme Inhibition Assay; assay type: functional; details: 30 µM; further: in the data most compounds retested in dose-response had high values
Chromo domain-containing protein 1 (Saccharomyces cerevisiae (strain ATCC 204508 / S288c) (Baker's yeast)), sequence (P32657 whole entry, the tested form may be a part): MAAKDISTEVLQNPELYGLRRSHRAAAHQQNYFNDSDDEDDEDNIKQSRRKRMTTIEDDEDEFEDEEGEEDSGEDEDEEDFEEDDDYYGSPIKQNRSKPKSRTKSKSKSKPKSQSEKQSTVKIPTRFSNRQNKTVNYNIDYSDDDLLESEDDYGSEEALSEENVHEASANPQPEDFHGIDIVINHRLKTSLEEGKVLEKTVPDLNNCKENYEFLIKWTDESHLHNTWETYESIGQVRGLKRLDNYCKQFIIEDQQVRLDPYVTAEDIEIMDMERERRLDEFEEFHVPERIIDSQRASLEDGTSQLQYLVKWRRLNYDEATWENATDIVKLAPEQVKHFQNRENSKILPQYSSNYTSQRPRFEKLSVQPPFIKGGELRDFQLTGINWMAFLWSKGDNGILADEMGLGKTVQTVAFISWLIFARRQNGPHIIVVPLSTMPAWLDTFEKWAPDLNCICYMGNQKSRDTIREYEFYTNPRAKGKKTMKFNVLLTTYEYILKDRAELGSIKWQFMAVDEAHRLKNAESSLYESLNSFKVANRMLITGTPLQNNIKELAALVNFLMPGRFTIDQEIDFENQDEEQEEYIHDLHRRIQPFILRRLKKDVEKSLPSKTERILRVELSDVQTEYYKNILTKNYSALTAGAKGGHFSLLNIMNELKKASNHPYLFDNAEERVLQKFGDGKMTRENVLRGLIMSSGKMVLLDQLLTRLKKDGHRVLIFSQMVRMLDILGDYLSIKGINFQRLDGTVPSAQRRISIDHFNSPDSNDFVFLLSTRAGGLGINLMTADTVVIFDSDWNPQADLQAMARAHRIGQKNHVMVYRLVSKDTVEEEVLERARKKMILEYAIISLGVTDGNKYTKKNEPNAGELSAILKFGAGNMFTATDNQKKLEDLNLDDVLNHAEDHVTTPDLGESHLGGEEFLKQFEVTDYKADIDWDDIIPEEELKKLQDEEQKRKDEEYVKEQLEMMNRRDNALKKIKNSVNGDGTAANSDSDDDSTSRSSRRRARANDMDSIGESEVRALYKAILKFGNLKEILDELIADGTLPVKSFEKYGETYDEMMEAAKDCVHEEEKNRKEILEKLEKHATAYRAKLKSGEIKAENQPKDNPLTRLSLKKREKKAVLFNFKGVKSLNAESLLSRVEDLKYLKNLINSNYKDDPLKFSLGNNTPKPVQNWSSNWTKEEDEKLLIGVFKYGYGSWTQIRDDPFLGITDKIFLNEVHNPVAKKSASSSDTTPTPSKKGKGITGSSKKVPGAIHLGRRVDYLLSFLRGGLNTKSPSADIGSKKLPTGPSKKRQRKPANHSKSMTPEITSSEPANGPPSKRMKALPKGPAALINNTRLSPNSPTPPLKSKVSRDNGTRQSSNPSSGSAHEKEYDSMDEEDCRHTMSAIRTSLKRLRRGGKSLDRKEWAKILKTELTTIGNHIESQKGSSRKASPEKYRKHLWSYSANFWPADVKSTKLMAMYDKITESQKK

| Compound | Percent Effect [1] | Percent Effect [2] | Percent Effect [3] | Percent Effect [4] | Percent Effect (Trypanosoma cruzi) | Percent Effect [5] | Percent Effect [6] | Percent Effect (Homo sapiens) | Percent Effect [7] | Percent Effect [8] | Percent Effect [9] |
| --- | --- | --- | --- | --- | --- | --- | --- | --- | --- | --- | --- |
| CSCCC(CO)NC(=O)c1sc(-c2ccccc2Cl)nc1C (configuration not stated) | -3.21% | 4% | 7.64% | 6.5% | -5.89% | -6.16% | 11.3% | 6.86% | 1.06% | 7.69% | -4% |
| CCc1cnc2c(c1Nc1ccc(OC)cc1)c(=O)n(C)c(=O)n2C | -1.52% | 18.2% | 0.437% | -14.7% | 2.66% | -41.9% | 8.88% | 11.4% | 4.23% | 8.97% | -11.2% |
| Cc1ccc(CN2Cc3c(C(=O)N(C)C)nn(C)c3C2)s1 | -0.916% | -19.2% | -24.4% | 6.15% | 6.75% | -1.2% | 7.79% | -12.5% | 3.12% | 11.1% | -3.35% |
| CCn1nccc1CNC(=O)NC1CCCCC1 | -3.38% | 7.79% | 7.6% | -2.52% | -7.18% | 0% | 9.98% | 12% | 1.07% | 3.7% | -2.19% |
| Cc1ncsc1C(=O)N(C)Cc1cccc(Cl)c1 | 0.989% | 18.4% | -2.9% | -2.59% | 2.44% | -2.3% | 20.6% | 7.48% | 5.39% | 19.5% | -10.9% |
| CCCc1nc(CN2CCN(Cc3noc(CCC)n3)CC2)no1 | -5.83% | 13.9% | -4.71% | 0.206% | -0.718% | -8.39% | 10.5% | 7.72% | 11.5% | 17.7% | -33.6% |
| CCc1nc(CN2CCCN(C(=O)c3cnc[nH]3)CC2)cs1 | -0.253% | -2.7% | 2.03% | 4.57% | 2.14% | -1.66% | 12.9% | 2.83% | 3.96% | 1.22% | 4.62% |
| O=C(O)c1c[nH]c2cc(NS(=O)(=O)c3cccc(Cl)c3F)ccc12 | -4.73% | -10.4% | -45.8% | 7.97% | 0.562% | 5.69% | 4.22% | 2.38% | -11.7% | -24.4% | 0.552% |
| O=C(Cn1nc(-c2ccc(F)cc2)oc1=O)NCc1ccc(F)cc1 | 0.533% | 10.5% | -7.15% | -1.53% | -7.52% | -6.9% | 13.4% | 21% | 0.49% | 7.32% | -14.3% |
| CCn1ncc2c1C(COCC1CC1)CN(S(=O)(=O)N(C)C)C2 (configuration not stated) | 0.0926% | 19.2% | -8.78% | 10.2% | 2.78% | -0.798% | 10.4% | 9.33% | 9.38% | 18.5% | -8.61% |
| COc1ccnc(N2CCN(C(=O)NCc3ccc(C)s3)CC2)n1 | -4.33% | 15.6% | 6.59% | 2.69% | 4.6% | 1.47% | 5.42% | -2.65% | 5.71% | 18.8% | -0.255% |
| CNc1cc(N2CCCC2CNCc2ccccn2)ncn1 (configuration not stated) | -1.73% | 13.5% | -11.7% | -3.49% | -2.93% | -2.08% | 16% | 24.8% | 11.9% | 11% | 26.6% |
| CCSCCC(=O)Nc1ncn(CC(=O)NCc2ccccc2)n1 | -4.92% | 16% | -4.62% | 16.7% | 8.86% | 3.65% | 25.1% | 5.59% | 12.6% | 28.4% | -2.42% |
| COc1ccccc1[C@@H]1CN(Cc2cc(C(C)(C)C)[nH]n2)C[C@H]1C(=O)O | -3.72% | 18.1% | -4.78% | 2.73% | 4.18% | 5.3% | 20.2% | 0.766% | 5.26% | 10.3% | -3.34% |
| O=C(c1cccc(Cl)c1)N1CCCn2c(CN3CCCCC3)nnc2C1 | -9.25% | 8% | -3.61% | 1.72% | -6.3% | -2.1% | 0.441% | 10.4% | 4.25% | 3.85% | -2.51% |
| Cc1nc2ccccc2c(=O)n1CCC(=O)N1CCSCC1 | -6.49% | 13.2% | 14.1% | 6.54% | 3.19% | 0% | 6.85% | 4.99% | 6.37% | 17.1% | -13.3% |
| O=C(c1ccco1)N1C[C@@H]2OCCN(CCN3CCCC3)[C@@H]2C1 | -2.67% | 5.41% | 5.74% | -2.98% | -1.07% | 1.59% | 16.1% | -16.1% | 2.16% | 5.13% | 4.02% |
| CCN(CC(=O)NC(C)C)S(=O)(=O)N1CCC(C)C1 (configuration not stated) | -2.1% | 0% | -2.33% | -4.69% | 2.05% | 1.24% | 5.24% | -14.3% | 1.07% | 6.17% | -6.4% |
| Cc1cnn(CC2CCCCN2CCC(=O)Nc2cc(C)on2)c1 (configuration not stated) | -4.7% | 3.8% | -0.138% | 0.417% | 0.308% | -1.07% | 11.7% | -10.4% | 1.04% | 12.7% | -13.7% |
| Nc1ncc2c(n1)CN(C1CCCC1)C2=O | -4.34% | 10.4% | -3.73% | 9.11% | 4.82% | -168% | 19.5% | -17.3% | 10.8% | 21% | 121% |
| COc1ccc(CNC(=O)CNc2cc3c(cc2Cl)OCCCO3)cc1 | -3.73% | -2.7% | 2.47% | -4.48% | -2.25% | 0.744% | 3.35% | 11.5% | 1.07% | 1.24% | -1.22% |
| O=C(CN1CCC(C(=O)c2cc(F)ccc2F)CC1)NC1CCCC1 | -10.1% | -5.26% | 13.8% | -3.6% | -1.46% | 5.92% | 8.53% | 26.2% | 1.06% | 0% | -3.84% |
